SMILES strings stand for the structures. Counter-ions that a name gives are not always drawn. ± gives the standard deviation of the averaged measurements.

The subject of assay [1] is Molm13. Kind of assay: cell viability relative to DMSO control (bortezomib = 0%); higher = less growth inhibition. The conditions noted are these: 10 nM; 72 h. The method in brief: (§1)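 Each plate's values were converted to percentages by linear regression, taking DMSO-treated cells as 100% and positive-control-treated cells as 0%. These plates were 384-well plates of 679 approved and investigational compounds at a single 10 nM dose, onto which acute myeloid leukemia cells were dispensed at 1000 cells per well in 50 µL for 72 h, in duplicate. Cell viability came from CellTiter-Glo luminescence on an EnVision reader.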

The test system of assay [2] is Mv4-11. The assay is described as above. The conditions noted are these: 10 nM; 72 h. The procedure, abridged: as §1

One may read the cell viability as a read-out of living cells in per cent, often relative to untreated cells. On to `CCCCCCCCCCCCCCCCOP(=O)([O-])OCC[N+](C)(C)C` [Miltefosine], for which the figures for the cell viability in assay [1] and in assay [2] were 76.2 ± 20% and 102 ± 7.5%, respectively.

Regarding `Oc1cccc(-c2nc(N3CCOCC3)c3oc4ncccc4c3n2)c1`, the cell viability in assay [1] stood at 94.1 ± 2.2%; in assay [2], 104 ± 8.7%.

Consider `O=C1NC(=O)[C@@H](c2cn3c4c(cccc24)CCC3)[C@@H]1c1c[nH]c2ccccc12` [Tivantinib (ARQ 197)], for which the cell viability in assay [1] was determined as 105 ± 3.9%; in assay [2], 115 ± 11%.

With `Cn1cc(/C=C2\C(=O)Nc3cccnc32)c2ccccc21`, the cell viability amounted to 104 ± 17% in assay [1] and 107 ± 3.6% in assay [2].

On to `COC(=O)c1ccc2c(c1)NC(=O)/C2=C(\Nc1ccc(N(C)C(=O)CN2CCN(C)CC2)cc1)c1ccccc1`, for which the cell viability stood at 87.7 ± 22% in assay [1] and 99.8 ± 8.2% in assay [2].

In the case of `CNS(=O)(=O)c1ccccc1Nc1nc(Nc2ccc(N3CCN(C)CC3)cc2OC)ncc1Cl` [ALK inhibitor 2], the cell viability in assay [1] was 98.9 ± 20%; in assay [2], 104 ± 16%.

With `COc1cc(N2CCC(N3CCN(C)CC3)CC2)ccc1Nc1ncnc(Nc2ccccc2S(=O)(=O)C(C)C)n1`, the cell viability in assay [1] was 96.5 ± 3.9%; in assay [2], 98.6 ± 15%.

In the case of `CN(C)C[C@@H]1CCn2cc(c3ccccc32)C2=C(C(=O)NC2=O)c2cn(c3ccccc23)CCO1` [Ruboxistaurin hydrochloride], the cell viability in assay [1] turned out to be 90 ± 7.3%; in assay [2], 101 ± 10%.

Consider `CCc1cc(-c2n[nH]c(C)c2-c2ccc3c(c2)OCCO3)c(O)cc1O`, for which the cell viability was determined as 102 ± 20% in assay [1] and 94.9 ± 12% in assay [2].

As for `N#C/C(=C\c1ccc(O)c(O)c1)C(=O)NCc1ccccc1` [AG-490 (Tyrphostin B42)], the values for the cell viability in assay [1] and in assay [2] were 103 ± 5.9% and 105 ± 1.8%, respectively.

As to `COc1cc(Nc2ncc(F)c(Nc3ccc4c(n3)NC(=O)C(C)(C)O4)n2)cc(OC)c1OC`, the cell viability in assay [1] was 105 ± 3.9%; in assay [2] it was 99.7 ± 6.4%.

As to `CN(C)C/C=C/C(=O)Nc1ccc(C(=O)Nc2cccc(Nc3ncc(Cl)c(-c4c[nH]c5ccccc45)n3)c2)cc1`, the cell viability in assay [1] amounted to 88 ± 18%; in assay [2], 95.3 ± 1.1%.

For the origin of these results see the supplement of paper PMC8699584.
